Many of the other results were omitted from the sample, so hits are more common in it than they were.
Sfp inh = Sfp phosphopantetheinyl transferase inhibition. Q9F4F7. Biochemical Sfp PPTase activity, qHTS. Potency, µM, hits mostly inhibitors. 310,000 compounds, 3.5% hits. AID 1490;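 also: the enzyme is Sfp with the accession as filed and its product quenches rhodamine fluorescence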
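Fluorescence-quenching assay: 15 nM Sfp-PPTase preincubated 15 min at room temperature with compound, then 5 uM rhodamine-CoA and 12.5 uM BHQ-2-labelled YbbR peptide added. Fluorescence (ex 525/em 598 nm) read at start and after 30 min; difference gives rate.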
GRP78 ERSR act = induces the endoplasmic reticulum stress response in human glioma cells; U87-MG GRP78 promoter luciferase reporter, 16 h; Potency, µM, actives largely listed as activators; 420,000 compounds, 0.02% hits; AID 602332; also: series mostly up to about 76 µM; nearly all actives have a fitted effect of over 35% in size
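Stably transfected U87-MG glioma cells carrying a GRP78-based luciferase sensor; 16 h compound incubation. Luminescence end-point read 10 min after Bright-Glo addition at room temperature.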
G9a inh = blocks human histone lysine methyltransferase G9a; Q96KQ7; G9a H3K9 monomethylation, AlphaScreen, 2 h; Potency, µM (titrated, usually from 102 µM), usual class: inhibitors; 350,000 compounds, 8.8% hits; AID 504332; also: nearly all actives have a fitted effect of over 75% in size
Target sequence (Q96KQ7 913-1193 limits assumed): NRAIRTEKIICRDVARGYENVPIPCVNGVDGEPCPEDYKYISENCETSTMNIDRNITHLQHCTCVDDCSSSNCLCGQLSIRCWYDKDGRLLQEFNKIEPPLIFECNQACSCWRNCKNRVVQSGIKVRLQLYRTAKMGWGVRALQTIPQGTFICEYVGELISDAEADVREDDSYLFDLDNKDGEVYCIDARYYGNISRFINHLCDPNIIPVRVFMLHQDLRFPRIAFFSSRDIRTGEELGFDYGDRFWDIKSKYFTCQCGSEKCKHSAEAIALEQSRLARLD
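Readings reflect AlphaScreen signal from monomethyl-H3K9 antibody detection. HMT at 20 nM; substrate b-H3K9 500 nM; cofactor SAM 20 uM; 2 h RT reaction; compounds tested as titrations in qHTS with 15 min preincubation.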
12-LOX inh = inhibitors of human 12S-lipoxygenase ALOX12; purified 12hLO, xylenol orange hydroperoxide absorbance; P18054; 580,000 compounds, 1.1% hits; Potency, µM (series often up to 108 µM), hits mostly inhibitors
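Purified human 12hLO (150 nM final) in 25 mM Hepes, 0.01% Triton X-100, pH 7.0 was preincubated 15 min at room temperature with compound. Then 40 uM arachidonic acid was added, 30 min. Hydroperoxide was read by Fe-XO absorbance ratio 573/405 nm.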
VDR inhibitor = inhibitors of human vitamin D receptor. 400,000 compounds, 0.93% hits. VDR-SRC2-3 peptide fluorescence polarization, 2 h. AID 504847. Potency, µM, hits mostly inhibitors
Target sequence (P11473 whole entry, looked up): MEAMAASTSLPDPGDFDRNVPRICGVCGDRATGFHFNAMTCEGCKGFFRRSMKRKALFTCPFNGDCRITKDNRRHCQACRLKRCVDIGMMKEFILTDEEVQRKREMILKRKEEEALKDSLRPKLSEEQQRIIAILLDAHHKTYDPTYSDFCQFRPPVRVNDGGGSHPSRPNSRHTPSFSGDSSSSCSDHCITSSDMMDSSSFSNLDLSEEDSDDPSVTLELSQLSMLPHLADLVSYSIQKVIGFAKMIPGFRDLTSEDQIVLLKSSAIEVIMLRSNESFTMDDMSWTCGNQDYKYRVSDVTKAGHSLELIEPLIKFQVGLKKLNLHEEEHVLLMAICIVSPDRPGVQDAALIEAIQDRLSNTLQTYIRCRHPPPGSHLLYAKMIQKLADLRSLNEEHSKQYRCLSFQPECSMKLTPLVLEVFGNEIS
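Compounds are added to VDR with labelled SRC2-3 coactivator peptide and held 2 h at room temperature. Inhibition of the VDR–peptide interaction is then read as a change in fluorescence polarization.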
Hits are given with their value; i = inactive; ? = inconclusive; nt = no result shown; [ ] = remark or other dose. Calls follow the shape of the dose curve; as a rule, active = well fitted curve in the direction sought with a large enough effect; inconclusive = small, poorly fitted or top-dose-only effect, or another doubt; inactive = no such curve, though single readings can be large; an effect the other way counts as inactive or inconclusive.

SMILES	Sfp inh	GRP78 ERSR act	G9a inh	12-LOX inh	VDR inhibitor
O=C1CCC(C(=O)OCc2ccccc2)N1 (stereo unspecified)	i	i	6.31µM	i	i
CCOc1ccc(NCc2cccn2-c2nnc(N3CCC(C(=O)NCCCN4CC(C)CC(C)C4)CC3)s2)cc1 (stereo unspecified)	i	i	45µM	i	i
COCc1ccc(C(=O)N2CCc3[nH]nc(-c4ccccc4F)c3C2)s1	nt	nt	nt	i	nt
COc1ccc(O)c(N)c1	56µM	nt	7.9µM	nt	nt
CN(C)c1cccc(C(=O)Nc2ccc3nc4n(c(=O)c3c2)CCCCC4)c1	i	i	45µM	i	i
CCOCCSc1nc2c(c(=O)[nH]c(=O)n2C)n1CCCc1ccccc1	i	i	i	i	i
CCCN(CCO)Cc1ccc(F)c(Br)c1	i	i	16µM	?	i
Cc1nc2cc(F)ccc2cc1C(=O)N(C)CC1COc2ccccc2O1 (stereo unspecified)	nt	nt	nt	i	nt
CC(Oc1ccc(Br)cc1)C(=O)Nc1ncn[nH]1 (stereo unspecified)	nt	i	14µM	i	i
Cc1cc(C(=O)NCCCN2CCCCCC2=O)c2ccc(F)cc2n1	nt	nt	nt	i	nt
Cc1ccccc1-c1noc(Cn2cnc3c2c(=O)n(C)c(=O)n3C)n1	nt	nt	nt	i	nt
CCOc1ccc(C2=Cc3cc(OC)c(OC)cc3C(=C(Cl)Cl)O2)cc1	i	nt	7.1µM	nt	nt
CC1=NN(c2ccccc2)C(=O)/C1=C/c1cc(C)n(C2CC2)c1C	i	i	i[12.7 µM]	i	i
CCOC(=O)N1CCN(Cc2c(F)cccc2Cl)CC1	i	i	8.9µM	?	i
C=CCNC(=S)Nc1cccc2ccccc12	79.4µM	i	44.7µM	i	i
COc1ccc(-c2cnc(NCc3cc4c(cc3[N+](=O)[O-])OCO4)n2C)cc1	50.1µM	i	31.6µM	?	i
O=C(CCSc1ccc(Cl)cc1)c1ccco1	i	i	i[2.33 µM]	i	?
CC(C)C(=O)Nc1ccc(C(=O)CSc2nnc(C3CC3)n2Cc2ccccc2)cc1	nt	nt	nt	i	nt
Cc1ccc(C)c(OCCCC(=O)N2CCOCC2)c1	i	i	45µM	i	i
CCOC(=O)c1c(NC(=O)/C=C/C(=O)O)sc(C)c1-c1ccc(C(C)(C)C)cc1	i	i	?	?	20µM
CCN1C(C(=O)c2ccccc2)=C(OC(=O)c2ccc(OC)cc2)c2ccccc2S1(=O)=O	nt	i	i	i	i
c1ccc(-c2c(-c3ccccc3)n(Cc3ccco3)c3ncnc(NCCCn4ccnc4)c23)cc1	63µM	i	?	nt	i
COc1cc(OC)cc(C(=O)Nc2ccc(Sc3c(C)c(C)nc4ncnn34)cc2)c1	nt	nt	nt	i	nt
Cc1ccc(NC(=S)N/N=C2\CC3CC=CC23)c(C)c1 (stereo unspecified)	32µM	i	?	?	?
Cc1ccc2oc(C(=O)NCCc3ccc(S(N)(=O)=O)cc3)cc(=O)c2c1	nt	nt	nt	i	nt
SMILES	Sfp inh	GRP78 ERSR act	G9a inh	12-LOX inh	VDR inhibitor
S=C(c1ccc(N2CCCC2)c(Br)c1)N1CCCCC1	i	i	17.8µM	i	i
COc1cc(OC)c(OC)cc1CN1CCc2nc(Nc3ccc4c(c3)OCCO4)ncc2C1	nt	i	14µM	?	i
CC(/C=N/n1c(-c2cc(C)[nH]n2)n[nH]c1=S)=C\c1ccccc1	?	i	?	i	?
COc1ccc(C(=O)NNC(=O)C2=NN(c3ccccc3)C(=O)CC2)cc1	i	i	nt	i	i
CC(C)NC(=O)c1cc(Cl)ccc1OCc1ccccc1	nt	nt	nt	i	nt
O=C(CN1CCCCC1)NN(Cc1ccccc1)c1ccccc1	i	i	16µM	14µM	i
Cc1cc(CNC(=O)[C@H](C)[C@@H]2C[C@@]2(C)[C@@H](NC(=O)OCc2ccccc2)c2ccccc2)nn1C	i	i	56µM	i	i
Cc1ccccc1OCC(O)Cn1c(N)nc2c1c(=O)n(C)c(=O)n2C (stereo unspecified)	nt	nt	nt	i	nt
CCCS(=O)(=O)c1c(S(=O)(=O)CCC)c2c3ccccc3ccn2c1C(=O)OC	i	i	?	i	i
COc1cccc(-n2ccnc2SCC(=O)Nc2ccc(Cl)c(Cl)c2)c1	nt	i	i	?	i
COc1ccccc1C(=O)NC(=O)CSc1cccc[n+]1[O-]	i	i	i	i	i
Cc1cc(C)c2c(=O)[nH]c(SCC(=O)c3ccccc3)nc2n1	nt	nt	nt	i	nt
CCN1CCN(CC(=O)Nc2cc(C)on2)CC1	?	i	3.2µM	?	i
Cc1ccc(NC(=O)N2CCC(CCNC(=O)c3n[nH]c4ccccc34)CC2)cc1F	nt	nt	nt	i	nt
Cc1ccc(/C=C(\NC(=O)c2ccccc2)C(=O)NCC2CCCO2)o1 (stereo unspecified)	i	i	56µM	i	i
COc1cccc(-n2c(Cc3cc(=O)[nH]c(=O)[nH]3)nnc2SC(C)C)c1	i	i	40µM	i	i
Cc1cc2oc(=O)cc(CN3CCN(CCc4ccccn4)CC3)c2cc1C	nt	nt	nt	i	nt
Cc1ccc(S(=O)(=O)N(C)C)cc1NC(=O)CSc1nc2ncc(Cl)cc2[nH]1	nt	i	35µM	i	i
Cc1nn(Cc2ccc(C(=O)Nc3nccs3)cc2)c(C)c1Cl	i	i	44.7µM	i	i
Cc1c(C)c2cc(Cl)c(OCC(=O)NCc3ccccn3)cc2oc1=O	nt	nt	nt	i	nt
CN(C)C(CNC(=O)c1cc(=O)[nH]c2ccccc12)c1ccccc1 (stereo unspecified)	nt	nt	nt	i	nt
c1ccc(-c2ccc(OCCN3CCCC3)cc2)cc1	i	i	nt	nt	i
Cc1ccc(/C=C/C(=O)NCc2ccco2)cc1	nt	nt	nt	i	nt
COC(=O)C(C)Oc1ccc2c(=O)c(Oc3ccccc3Br)coc2c1 (stereo unspecified)	nt	nt	nt	i	nt
COc1ccccc1NS(=O)(=O)c1cc(NC(=O)C2CCC2)ccc1N1CCCCC1	8.91µM	i	3.55µM	i	?
SMILES	Sfp inh	GRP78 ERSR act	G9a inh	12-LOX inh	VDR inhibitor
CCOc1ccc(NC(C)=O)cc1	i	i	i[21.5 µM]	i	?
NC(C(=O)O)C(O)C(=O)O (stereo unspecified)	i	i	nt	nt	nt
Cc1cc(OCC(=O)OCC(=O)N(C)c2c(N)n(Cc3ccccc3)c(=O)[nH]c2=O)ccc1Cl	nt	i	6.31µM	i	i
CC(Cl)C(=O)NNc1cccc(Cl)n1 (stereo unspecified)	50µM	i	i	i	i
COc1ccc(C2C(C#N)=C(N)Oc3c2oc(CO)cc3=O)cc1 (stereo unspecified)	56.2µM	i	?	i	i
COc1ccc(C(=O)OCc2ccccc2F)c(OC)c1OC	nt	nt	nt	i	nt
O=C(CS(=O)(=O)c1cn(CC(=O)N2CCOCC2)c2ccccc12)NCc1ccc(F)cc1	i	i	?	i	i
CC(=O)N(CCC(c1ccccc1)c1ccco1)Cc1cccs1 (stereo unspecified)	i	i	?	?	?
CS(=O)(=O)Nc1nnc(C2CCCC2)s1	i	i	50µM	?	i
O=C(OCc1cccc2ccccc12)c1cc(=O)c2ccccc2o1	nt	nt	nt	i	nt
CCc1nnc2n1N=C(c1ccc([N+](=O)[O-])cc1)CS2	i	i	35.5µM	i	i
CCOc1ccc(-c2nc(CSCC(=O)NC3CCCc4ccccc43)c(C)o2)cc1 (stereo unspecified)	22µM	i	?	i	i
Cn1cccc1/C=N/NC(=O)c1ccccn1	79µM	i	3.2µM	i	?
COc1ccc(OCC(=O)NNC(=O)Cn2c(=O)cnc3ccccc32)cc1	nt	i	70.8µM	i	i
CC1CCN(C(CNC(=O)c2cc3ccccc3oc2=O)c2cccs2)CC1 (stereo unspecified)	nt	nt	nt	i	nt

Source: PubChem
